Inconclusive results are not listed. Active and inactive are the calls of the source. Unless noted, how the calls were made is not given here.
Legend:
[1] = High-throughput drug toxicity screening in the BPDCN cell line Gen2.2 (AID 1224824); conditions: Gen2.2 BPDCN cells; at 45.8 µM (top of the series) unless noted;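 further: cells exposed to compounds for 48 h before reading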
Method in brief: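 Gen2.2 cells, 500 per well in phenol red-free RPMI with 10% FBS, exposed to compounds 48 h at 37 C, 5% CO2; viability by CellTiter-Glo luminescence. Percent activity scaled to DMSO (100%) and 9.2 uM bortezomib final (0%).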

[2] = High-throughput drug toxicity screening in the BPDCN cell line Cal-1 (AID 1224825); conditions: Cal-1 BPDCN cell viability, qHTS; at 45.8 µM (top of the series) unless noted
Method in brief: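 Percent activity derived from CellTiter-Glo luminescence, scaling DMSO to 100% and 9.2 uM final bortezomib to 0%. BPDCN Cal-1 cells (500/well, RPMI plus 10% FBS) incubated with compounds 48 hours at 37C before reading.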

[3] = qHTS assay for measurement of the activity of small molecule inhibitors on Zika virus induced Caspase-3 activity in human astrocytoma cells (AID 1224859; active means well fitted inhibition curve with a large enough effect;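 further: plate controls were ZIKV-infected untreated cells for no effect and uninfected cells for full effect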)
Method in brief: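 Caspase activation in ZIKV-infected SNB-19 cells (2 FFU/cell, 6 h) measured by Caspase-Glo 3/7 luminescence after 30 min RT; compound pre-incubated 1 h; normalised to uninfected and infected controls.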

[4] = qHTS Screen of the MIPE 4.0 Collection Against Ewings Sarcoma (RDES) (AID 1259252; active means well fitted inhibition curve with a large enough effect; further: nearly all actives have a fitted effect of over 35% in size; further: potency means the concentration at half of the fitted maximal effect)
Method in brief: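 CellTiter-Glo luminescence after 48 h compound exposure (titration) gave viability; percent activity used DMSO-treated cells as no inhibition and medium-only wells as full inhibition. Cells grown in RPMI/5% FBS, dosed 4 h post-seeding.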

[5] = qHTS profiling of the MIPE4 collection as inhibitors of Plasmodium falciparum (3D7) proliferation (AID 743344);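 further: scaled between DMSO vehicle wells and 0.29 µM artemisinin as full inhibition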; conditions: P. falciparum 3D7 in erythrocytes, SYBR Green DNA fluorescence, 72 h; at 28.5 µM (top of the series) unless noted
Method in brief: (§1)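 Parasite DNA was quantified by SYBR Green I fluorescence (ex 485, em 535 nm) after overnight lysis in saponin/Triton buffer at room temperature. Cultures at 0.3% parasitemia and 2.5% hematocrit were first exposed to compound for 72 h at 37 C; signals were normalised to artemisinin (0.29 uM) and vehicle wells.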

[6] = qHTS profiling of the MIPE4 collection as inhibitors of Plasmodium falciparum (DD2) proliferation (AID 743345); conditions: P. falciparum Dd2 in erythrocytes, SYBR Green DNA, 72 h; at 28.5 µM (top of the series) unless noted
Method in brief: as §1

[7] = qHTS profiling of the MIPE4 collection as inhibitors of Plasmodium falciparum (DD2) proliferation (Rep 2) (AID 743346); conditions: P. falciparum Dd2 in erythrocytes, SYBR Green DNA, 72 h; at 28.5 µM (top of the series) unless noted
Method in brief: as §1

[8] = qHTS profiling of the MIPE4 collection as inhibitors of Plasmodium falciparum (HB3) proliferation (AID 743347);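 further: plate controls were DMSO vehicle wells for no effect and artemisinin wells for full effect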; conditions: P. falciparum HB3 in erythrocytes, SYBR Green DNA, 72 h; at 28.5 µM (top of the series) unless noted
Method in brief: as §1

[9] = qHTS assay for measurement of the activity of small molecule inhibitors on Zika virus induced Caspase-3 activity in human iPSC derived neural progenitor cells (hNPCs) (AID 1224857; active means well fitted inhibition curve with a large enough effect; further: % of control where 0% means no effect; nearly all actives have a fitted effect of over 65% in size)
Method in brief: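 Zika virus (2 FFU/cell) infection of human iPSC-derived NPCs, 6 h, following 1 h compound preincubation. Read-out: Caspase-Glo 3/7 luminescence.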

| SMILES | cell viability, % of control (lower = more cytotoxic) [1] [%] | viability (% of control) [2] [%] | Potency [3] | Potency [4] | parasite growth, % of DMSO control [5] [%] | parasite growth remaining, % of DMSO control (lower = more inhibition) [6] [%] | parasite growth, % of control (lower = inhibition) [7] [%] | growth, % of control [8] [%] | Potency [9] |
| --- | --- | --- | --- | --- | --- | --- | --- | --- | --- |
| Cc1cn([C@@H]2C[C@@H](O)[C@H](CO)O2)c(=O)[nH]c1=O | 159 | 69.5 | inactive | inactive | – | – | – | – | – |
| OC[C@H]1O[C@@H](OCCc2ccc(O)cc2)[C@H](O)[C@@H](O)[C@H]1O | 106 | 96.6 | – | 23.5 µM (active) | 97.9 | 103 | 131 | 104 | inactive |
| Cc1cc(C(C)Nc2ccccc2)c2nc(N3CCOCC3)cc(=O)n2c1 (stereo not drawn) | 47.8 | 62.3 | – | 23.5 µM (active) | 11.8 | 71.3 | 31.1 | 15.4 | inactive |
| CC[C@@H]([C@H](C)O)n1ncn(-c2ccc(N3CCN(c4ccc(OCC5CO[C@@](Cn6cncn6)(c6ccc(F)cc6F)C5)cc4)CC3)cc2)c1=O (stereo partly drawn) | 169 | 108 | – | – | 6.37 | 9.01 | 20.2 | 5.52 | inactive |
| N#CC(=C1Nc2ccccc2S1)c1ccnc(OCc2ccc(CN3CCOCC3)cc2)n1 | 5.77 | 2.57 | – | 7.43 µM (active) | 14.1 | 57.9 | 35.2 | 10.8 | inactive |
| CC(C)C[C@@H](N)[C@H](O)C(=O)N[C@H](C(=O)N[C@H](C(=O)N[C@@H](CC(=O)O)C(=O)O)C(C)C)C(C)C | 128 | 104 | – | 20.9 µM (active) | 102 | 99.5 | 127 | 107 | inactive |

From PubChem BioAssay (NCATS)
